AddAB inh – less growth of phage-infected E. coli with AddAB. E. coli expressing H. pylori AddAB, absorbance growth. actives 0.29% (n = 330,000). inhibition, % at 11.9 µM; in the data active = inhibition above about 12%;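 also: 0% = vehicle wells of infected cells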
E coli growth-1 – inhibitors of Escherichia coli growth; OD600 absorbance (test concentration not listed); actives 0.21% (n = 330,000); OD600, 23 h; stronger effect = lower value;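 active = OD600 absorbance below the run mean of sample wells minus 3.6 SD, in any replicate, cut at about 0.56 in these data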
Tat export inh – inhibitors of E. coli Tat protein transport | inhibition, % at 10 µM | actives 0.036% (n = 340,000) | E. coli MC4100 TorA-mCherry Tat export, fluorescence;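 active = mean replicate inhibition at least 50% and at least half of replicates individually reaching 50%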;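 also: exported cargo escapes ClpAP degradation while cytoplasmic cargo is degraded and loses fluorescence; 0% = median of neutral control wells and 100% = median of NaSCN control wells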
phage Ecoli inh – E. coli growth loss with phage present. growth absorbance. inhibition, % at 11.9 µM. actives 0.26% (n = 360,000); in the data active = inhibition above about 11%
E coli growth-2 – reduces bacterial viability in AddAB counter-screen; inhibition, % at 11.9 µM; AID 449728; E. coli V3065 growth, OD600 absorbance, 18 h; actives 0.27% (n = 330,000);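 active = inhibition above the campaign's mean inhibition across all tested compounds plus 3 SD, cut at about 9.9% in these data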;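 also: uninfected addAB+ strain grown without phage in ampicillin broth; 0% = DMSO wells and 100% = ciprofloxacin 0.95 µg/ml wells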
AddAB conf – confirmation screen: growth loss of phage-infected E. coli expressing H. pylori AddAB; inhibition, % at 11.9 µM; E. coli V3065 expressing H. pylori AddAB, T4 phage, OD; T4 phage with gene 2 nonsense mutations; AID 488942; actives 64% (n = 880); shares compounds with AddAB inh;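 active = mean inhibition above a set limit taken from the earlier primary screen, cut at about 13% in these data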;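 also: higher means less bacterial growth since AddAB block lets phage replicate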
RecBCD counter – counter-screen: growth loss of RecBCD+ E. coli with mutant T4 phage; shares compounds with AddAB inh; inhibition, % at 11.9 µM; actives 73% (n = 880); AID 488955; E. coli V66 + mutant T4 phage, OD growth;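 active = mean inhibition above the mean of solvent-only control wells plus 3 SD, cut at about 4% in these data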;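 also: optical density read after an 18 h incubation at 37 °C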
Bact viability – counter-screen: bacterial growth inhibition. shares compounds with AddAB inh. bacterial viability, absorbance (AddAB counterscreen). inhibition, % at 11.9 µM. actives 35% (n = 880); in the data active = inhibition above about 25%
RecBCD conf – growth loss of phage-infected V66 E. coli, RecBCD confirmation screen; E. coli V66 + T4 2- phage, growth OD; actives 45% (n = 890); shares compounds with phage Ecoli inh; inhibition, % at 11.9 µM;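 active = mean inhibition over triplicates exceeding the hit threshold derived in the original primary screen, cut at about 11% in these data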
Ecoli viability – bacterial viability inhibition counter-screen for RecBCD; shares compounds with phage Ecoli inh; E. coli viability, absorbance (OD) growth; inhibition, % at 11.9 µM; actives 29% (n = 890); in the data active = inhibition above about 20%;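 also: E. coli strain V66 grown with compound alone and no phage infection; 0% = bacteria with DMSO vehicle only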
AddAB counter – growth loss of phage-infected AddAB E. coli, RecBCD counter-screen. shares compounds with phage Ecoli inh. E. coli expressing H. pylori AddAB + T4 phage, OD growth; gene 2 mutant T4, recBCD-deleted host. inhibition, % at 11.9 µM. actives 45% (n = 890). AID 651984;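 active = mean inhibition above the solvent-only control wells' mean plus 3 SD, cut at about 22% in these data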;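 also: higher means less bacterial growth from phage killing when AddAB is blocked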
* marks the source's active call; other numbers are inactive results; x = no result shown. This is a sample that favours compounds with a hit; in the whole collection about 0.5% have one here.

SMILES | AddAB inh | E coli growth-1 | Tat export inh | phage Ecoli inh | E coli growth-2 | RecBCD conf | Ecoli viability | AddAB counter | others
CC[C@H]1OC(=O)[C@H](C)[C@@H](O[C@H]2C[C@@](C)(OC)[C@@H](O)[C@H](C)O2)[C@H](C)[C@@H](O[C@@H]2O[C@H](C)C[C@H](N(C)C)[C@H]2O)[C@](C)(O)C[C@@H](C)CN(C)[C@H](C)[C@@H](O)[C@]1(C)O | 100* | x | 121* | 101* | 101* | 103* | 104* | 104* | AddAB conf=99*;RecBCD counter=101*;Bact viability=102*
CCCCNC1=CC(=O)C(=O)c2ccccc21 | 29* | 0.42* | -29 | 21* | 25* | 13* | 15 | 22* | AddAB conf=32*;RecBCD counter=9.9*;Bact viability=19
CC(C)N1CCc2c(sc(NC(=O)c3ccc([N+](=O)[O-])o3)c2C(N)=O)C1 | 100* | x | 31 | 34* | 100* | 38* | 62* | 103* | AddAB conf=102*;RecBCD counter=48*;Bact viability=103*
Cc1ccc(S(=O)(=O)CCC(=O)Nc2ccc(S(=O)(=O)N(C)C)cc2)cc1 | 97* | 0.64 | x | x | 96* | x | x | x | AddAB conf=-5;RecBCD counter=0;Bact viability=-2
O=C(Nc1cccc(F)c1)C(=Cc1cccnc1)NC(=O)c1ccco1 | x | 0.74 | x | x | x | x | x | x
O=C(NC(c1ccccc1)c1c(O)ccc2ccccc12)c1ccccc1Cl (centres undefined) | 3 | 0.72 | 6 | 4 | 0 | x | x | x
CC1(C)c2[nH]c3ccccc3c2CC2C(=O)N(Cc3ccccc3)C(=O)N21 (centres undefined) | x | 0.65 | x | x | x | x | x | x
CC(C)(C)OC(=O)NCCCCC(NC(=O)c1nc[nH]c1C(=O)N1CCc2ccccc2C1)C(=O)OC(C)(C)C (centres undefined) | x | 0.7 | x | x | x | x | x | x
O=C(/C=C1\NC2(CCCC2)Cc2ccccc21)C(=O)N/N=C/c1ccccc1O | 16* | x | 1 | 25* | 13* | 19* | 22* | 25* | AddAB conf=30*;RecBCD counter=25*;Bact viability=22
O=C1NCCN1c1ncc([N+](=O)[O-])s1 | 100* | 0.066* | 21 | 98* | 101* | 96* | 97* | 101* | AddAB conf=96*;RecBCD counter=95*;Bact viability=96*
Cc1cc(=O)[nH]c(N=N/C(=N/Nc2ccccc2C)c2ccccc2)n1 | 1 | x | 3 | 5 | 3 | x | x | x
Cc1cn(C(C(=O)NCCCCCCCCCCC(=O)N2CCN(C(=O)OC(C)(C)C)CC2)C(C)O)nn1 (centres undefined) | x | 0.65 | x | x | x | x | x | x
COCc1cccc(C2=CC(=O)CC(c3ccc(F)cc3)C2)c1 (centres undefined) | x | 0.62 | x | x | x | x | x | x
CCn1cc(C(=O)O)c(=O)c2cc(F)c(N3CCN(C(=S)NC(=O)c4ccc(Br)cc4)CC3)cc21 | 99* | x | 44 | 99* | 98* | 102* | 102* | 103* | AddAB conf=99*;RecBCD counter=99*;Bact viability=100*
Oc1ccccc1N=Nc1nc(-c2ccccc2)c(-c2ccccc2)[nH]1 | 28* | x | -4 | 20* | 22* | 11 | 15 | 19 | AddAB conf=21*;RecBCD counter=16*;Bact viability=18
COc1ccc(SCCN2CCC(NC(=O)OCc3ccccc3)CCC2=O)cc1 (centres undefined) | x | 0.64 | x | x | x | x | x | x
NC(=O)C(CC(=O)O)NC(=O)C1CCOc2c(I)cc([N+](=O)[O-])cc2C(=O)NC(CCC(=O)O)C(=O)NC(CO)C(=O)N1 (centres undefined) | x | 0.7 | x | x | x | x | x | x
Oc1ccc(N=Nc2ccc3c(c2)OCCO3)c2ncccc12 | 13* | 0.71 | -6 | 11* | 9 | 9 | 10 | 14 | AddAB conf=13*;RecBCD counter=9.6*;Bact viability=9
O=C(NCc1cccnc1)Nc1cccc(C(F)(F)F)c1 | x | 0.55 | 11 | 2 | x | x | x | x
O=C(O)c1cn(C2CC2)c2cc(N3CCN(S(=O)(=O)c4ccc5c(c4)OCCO5)CC3)c(F)cc2c1=O | 99* | 0.082* | 12 | 93* | 97* | 102* | 102* | 103* | AddAB conf=98*;RecBCD counter=98*;Bact viability=101*
O=C(O)C1=CC(c2ccccc2)CC(OCc2ccc(CO)cc2)O1 (centres undefined) | x | 0.68 | x | x | x | x | x | x
C=C(C)C1CCC2(C(=O)O)CC[C@]3(C)C(CCC4[C@@]5(C)CCC(=O)C(C)(C)C5CC[C@]43C)C12 (some centres undefined) | x | 0.69 | x | x | x | x | x | x
COc1ccccc1-n1c(=O)oc2ccc(Cl)cc2c1=O | 12* | 0.65 | 9 | 12* | 6 | 9 | 12 | 10 | AddAB conf=3;RecBCD counter=10*;Bact viability=2
